Results as given in PubChem BioAssay (NCI).
This is part of a sample that, as a whole, favours compounds with a hit. Of some 79,000 tested, about 15% had one in any assay. Activity calls are given as the source filed them. Rule as the data show it: active = growth inhibition above about 70%; inactive = the rest.

Tests used:
[1] = NCI Yeast Anticancer Drug Screen. Data for the rad50 strain (AID 155);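 also: 0% = growth of vehicle-only cultures of the same strain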; conditions: S. cerevisiae rad50 strain growth inhibition; at 50.0 µM; active compounds read high
Method in brief: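 DNA repair mutant yeast, compound exposure, growth read-out; inhibition is taken relative to vehicle.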

[2] = NCI Yeast Anticancer Drug Screen. Data for the mec2-1 strain (AID 157); conditions: S. cerevisiae mec2-1 strain, at 50.0 µM, active compounds read high
Method in brief: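 Test agents were screened against the mec2-1 yeast strain, with defined DNA repair or cell cycle alteration. Growth was scored as inhibition against vehicle-only controls.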

[3] = NCI Yeast Anticancer Drug Screen. Data for the sgs1 mgt1 strain (AID 161);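 also: 0% = growth of cultures given vehicle only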; conditions: S. cerevisiae sgs1 mgt1 strain, at 50.0 µM, active compounds read high
Method in brief: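 Mutant yeast exposed to compound; growth scored against vehicle-only wells.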

[4] = NCI Yeast Anticancer Drug Screen. Data for the cln2 rad14 strain (AID 165);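 also: 0% = growth equal to vehicle treated cultures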; conditions: S. cerevisiae cln2 rad14 strain, at 50.0 µM, active compounds read high
Method in brief: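 Growth of compound-exposed yeast (cln2 rad14 genotype) measured and expressed as inhibition relative to vehicle.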

[5] = NCI Yeast Anticancer Drug Screen. Data for the bub3 strain (AID 167); conditions: S. cerevisiae bub3 mutant strain, at 50.0 µM, active compounds read high
Method in brief: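 In this screen, a yeast mutant lacking normal mitotic checkpoint function is challenged with compound. Relative growth versus vehicle gives the inhibition value.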

[6] = NCI Yeast Anticancer Drug Screen. Data for the mlh1 rad18 strain (AID 175); conditions: S. cerevisiae mlh1 rad18 strain growth inhibition; at 50.0 µM; active compounds read high
Method in brief: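 In this whole-cell yeast screen, a strain with altered DNA damage repair is challenged with compound, and its growth is measured against matched vehicle-treated controls.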

Measured: growth inhibition

CN(CCCN(C)CCC1CCCCC1)CCC1CCCCC1
inactive: [1] 11.2% | [2] -1.05% | [3] 0.1% | [4] 54.8% | [5] 2.15% | [6] 7.7%

O=C(O)c1c[nH]c2ccccc2c1=O
inactive: [1] 4.95% | [2] -8.15% | [3] 5.7% | [4] -21.5% | [5] 1.65% | [6] 1.65%

Clc1cccc(Cl)c1C1CSc2ccccc2N=C1c1ccccc1 (configuration not stated)
inactive: [1] -2.55% | [2] 8.9% | [3] 16.3% | [4] 11% | [5] -0.9% | [6] 3.65%

CC(C)(N)CO[C@H]1C[C@H]2CC[C@@]1(C)C2(C)C
inactive: [1] 11.8% | [2] -5.7% | [3] 2.4% | [4] -26.4% | [5] 10.2% | [6] -6.15%

O=C(NC(=S)N1CC=CCC1)c1ccccc1
inactive: [1] 13.5% | [2] 16.7% | [3] 26.4% | [4] -1.95% | [5] 45.5% | [6] 21.3%

NC(=O)OCCO
inactive: [1] 19.2% | [2] 6.45% | [3] 10.9% | [4] 9.65% | [5] -2.35% | [6] 26.5%

Nc1cccc2cccc(O)c12
inactive: [1] 40.1% | [2] 18.7% | [3] -17.5% | [4] -10.8% | [5] 41.4% | [6] 43.5%

CS(=O)(=O)c1ccc(/C=C\C(=O)O)cc1
inactive: [1] 19.6% | [2] 7.1% | [3] 9% | [4] -8.4% | [5] -3.7% | [6] 19.2%

COC1OC(CO)C(OC)C(O)C1O (configuration not stated)
inactive: [1] -5.6% | [2] 0.2% | [3] 0.2% | [4] -6.7% | [5] -0.65% | [6] -2.2%

Nc1c(Br)cc(O)c2c1C(=O)c1ccccc1C2=O
inactive: [1] -11.6% | [2] -3.5% | [3] 8.55% | [4] 7% | [5] 26.9% | [6] 10.5%

COc1cccc2c1Cc1ccccc1-2
inactive: [1] 50.3% | [2] -3.6% | [3] 13.3% | [4] 12.8% | [5] 43.1% | [6] 24.4%

CCOc1ccc2c(c1)c(C)cc(C)[n+]2CC
inactive: [1] 4.45% | [2] -41% | [3] -13.2% | [4] -7.9% | [5] 13% | [6] -3.4%

CC(=O)N(CCCCCCN(C(C)=O)C(C)=O)C(C)=O
inactive: [1] -14.8% | [2] -9.25% | [3] -0.5% | [4] -0.55% | [5] -9.85% | [6] -6.15%

Cc1ccc2[nH]c3ccccc3c2c1
inactive: [1] 26.1% | [2] 14.6% | [3] 22.9% | [4] -14.8% | [5] 15% | [6] 31.1%

ClCC(Cl)[C@@H]1CC2C=CC1C2 (some centres not stated)
inactive: [1] 2.85% | [2] -3.65% | [3] 10.3% | [4] 15.6% | [5] 11.2% | [6] -6.1%

CC(C)=CCC[C@@H](C)[C@H]1CC[C@@]2(C)C3=C(CC[C@]12C)[C@@]1(C)CC[C@H](O)C(C)(C)[C@@H]1CC3
inactive: [1] 12.7% | [2] -24.8% | [3] 21.8% | [4] 9.85% | [5] 11.7% | [6] -7.3%

COC(C(=O)C(O)C(C)O)C1Cc2cc3cc(OC4CC(OC5CC(O)C(O)C(C)O5)C(O)C(C)O4)c(C)c(O)c3c(O)c2C(=O)C1OC1CC(OC2CC(O)C(OC3CC(C)(O)C(O)C(C)O3)C(C)O2)C(O)C(C)O1 (configuration not stated)
inactive: [1] -6.6% | [2] -23.4% | [3] -12.5% | [4] 6.95% | [5] -11.2% | [6] 11.8%

OCC(O)COc1ccc(Cl)cc1Cl (configuration not stated)
inactive: [1] 22.2% | [2] 6.25% | [3] 25.8% | [4] 8.85% | [5] 10.1% | [6] 16.8%

COc1ccc(Nc2cc(Cl)ccc2C(=O)O)cn1
inactive: [1] 4.25% | [2] 0.6% | [3] -6.95% | [4] 17.9% | [5] 5.3% | [6] -4.55%

Cc1cccc2ccccc12
inactive: [1] -9.65% | [2] -15.6% | [3] 10.5% | [4] 24.4% | [5] -3.6% | [6] 13.8%

CCC(=O)Oc1c(C)cc(O)c2ccccc12
inactive: [1] 8.95% | [2] -49.6% | [3] 18.7% | [4] 52.9% | [5] 35.2% | [6] 27.7%

CC(=O)NC(O)C(Cl)Cl (configuration not stated)
inactive: [1] -14.7% | [2] -6.05% | [3] -6.95% | [4] -23.3% | [5] -5.7% | [6] -14.2%

CCOC(=O)C(CCC#N)(CCC#N)C(=O)OCC
inactive: [1] 39.5% | [2] 9.8% | [3] -2.2% | [4] -21.3% | [5] 12.6% | [6] 38.7%

Oc1ccc(N=Cc2ccc(OCc3ccccc3)cc2)cc1
inactive: [1] 2.5% | [2] -29.9% | [3] 15.2% | [4] 0.25% | [5] 2.55% | [6] -4.1%

Cc1ccc(S(=O)(=O)Oc2ccc3sc4c(CO)ccc(NCCN(C)C)c4c(=O)c3c2)cc1
inactive: [1] 6.05% | [2] 26.4% | [3] 12.2% | [4] 21.6% | [5] 22.4% | [6] 1.55%

Nc1c(O)c(S(=O)(=O)O)c(O)c2c1C(=O)c1ccccc1C2=O
inactive: [1] 27.4% | [2] -2.7% | [3] 31.1% | [4] 30.9% | [5] 34.9% | [6] 33.6%

CCN(C(C)=O)c1ccc([N+](=O)[O-])cc1
inactive: [1] -11.9% | [2] -1.65% | [3] 2% | [4] -41.8% | [5] 3.05% | [6] -13.7%

Nc1nnc2cc(F)ccc2n1
inactive: [1] -18% | [2] -9.75% | [3] -5.9% | [4] 21.8% | [5] 11.7% | [6] -12.2%

CCOC(=O)CNC(=O)Sc1ccc(C(C)(C)C)cc1
inactive: [6] 61.8%
active: [1] 88.2% | [2] 88.2% | [3] 84.2% | [4] 70.2% | [5] 76.7%

CC(=O)C1C(=O)C(=O)N(c2cccc([N+](=O)[O-])c2)C1=O (configuration not stated)
inactive: [1] -40% | [2] -23.9% | [3] -8.75% | [4] -9.3% | [5] -23.4% | [6] -54.3%

COCC(N)=O
inactive: [1] 31.2% | [2] -17.9% | [3] 15.2% | [4] -5.1% | [5] 5.2% | [6] 13.8%

CC(=O)OCC1CCC(COC(C)=O)CC1 (configuration not stated)
inactive: [1] 9.75% | [2] -30.6% | [3] -10.4% | [4] -5.95% | [5] 19.7% | [6] -3.9%
